Hits are enriched below; roughly 9.2% of the tested compounds scored in any of these assays.
NPC1 prom act = qHTS Assay for NPC1 Promoter Activators. hit rate 2.4% among 320,000. Potency, µM (series often up to 9.22 µM), for the others: at the top dose activation, most hits filed as activators. Huh7 NPC1 promoter luciferase reporter, 24 h; note: % of control where 0% means no effect; nearly all actives have a fitted effect of over 60% in size
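Readout is luciferase luminescence, reflecting NPC1 promoter activation in stably transfected Huh7 cells after 24 h compound exposure at 37 °C in reduced-serum medium with 10% FBS.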
ELG1 repair inh = qHTS screen for small molecules that inhibit ELG1-dependent DNA repair in human embryonic kidney (HEK293T) cells expressing luciferase-tagged ELG1; HEK293T ELG1-luciferase reporter, luminescence, 16 h; DNA damage induced by 5-fluorouridine; Potency, µM (titrated, usually from 46.1 µM), for inactives: top-dose activity change, negative = inhibition, most hits filed as inhibitors; hit rate 2.3% among 330,000; note: % is set by controls: 0 for no effect and ±100 for the full control effect; nearly all actives have a fitted effect of over 55% in size
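DMSO vehicle served as the neutral condition. Each well held 2,000 cells given 5-fluorouridine plus compound; after 16 hr at 37 °C/5% CO2, ONE-Glo was added and luciferase measured 30 min later.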
FLuc modulator = qHTS profiling assay for firefly luciferase inhibitor/activator using purifed enzyme and Km concentrations of substrates (counterscreen for miR-21 project). purified FLuc, Km substrates, luminescence inhibition. Potency, µM (doses to about 57.5 µM), without a hit: top-dose activity change, negative = inhibition, hits mostly inhibitors. hit rate 6.9% among 360,000;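 note: plate controls were vehicle for no effect and reference inhibitor for full effect; nearly all actives have a fitted effect of over 55% in size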
Target sequence (P08659 whole entry, looked up): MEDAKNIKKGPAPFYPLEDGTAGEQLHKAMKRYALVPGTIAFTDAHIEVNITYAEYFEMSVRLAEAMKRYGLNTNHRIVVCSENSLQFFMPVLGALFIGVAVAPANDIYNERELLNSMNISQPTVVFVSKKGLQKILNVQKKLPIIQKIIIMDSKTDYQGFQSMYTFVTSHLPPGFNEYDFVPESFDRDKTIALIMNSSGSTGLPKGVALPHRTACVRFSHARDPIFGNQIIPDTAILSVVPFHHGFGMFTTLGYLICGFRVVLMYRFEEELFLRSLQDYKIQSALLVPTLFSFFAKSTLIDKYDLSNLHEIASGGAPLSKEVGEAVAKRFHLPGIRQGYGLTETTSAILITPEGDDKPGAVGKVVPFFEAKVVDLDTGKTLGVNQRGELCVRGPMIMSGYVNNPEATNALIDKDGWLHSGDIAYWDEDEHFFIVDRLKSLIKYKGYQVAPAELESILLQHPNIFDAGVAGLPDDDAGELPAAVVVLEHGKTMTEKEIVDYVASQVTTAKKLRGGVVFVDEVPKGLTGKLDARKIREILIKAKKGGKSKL
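Biochemical qHTS of compounds, final roughly 60 µM downward over six points, against 10 nM purified firefly luciferase using Km concentrations of substrates (10 uM D-luciferin, 10 uM ATP) in Tris acetate pH 7.5 buffer; luminescence output.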
Rab9 promoter act = qHTS Assay for Rab9 Promoter Activators. hit rate 2.8% among 320,000. Potency, µM (top dose mostly 9.22 µM), for the others: top-dose activation, negative = inhibition, actives largely listed as activators. Huh7 Rab9 promoter-luciferase reporter, luminescence, 24 h. AID 485297, 2010; note: % of control where 0% means no effect; nearly all actives have a fitted effect of over 60% in size
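Luminescence from Amplite-detected luciferase (10 minutes, ambient) reports Rab9 promoter activation. Before that, stable Rab9-luciferase Huh7 cells (1500/well, reduced-serum OP-MEM I plus 10% FBS) were exposed to compound for 24 hours at 37C.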
ELG1 genotoxic = qHTS screen for small molecules that induce genotoxicity in human embryonic kidney (HEK293T) cells expressing luciferase-tagged ELG1 | hit rate 1.3% among 330,000 | HEK293T ELG1-luciferase reporter, luminescence, 16 h | Potency, µM (doses to about 46 µM), for the others: at the highest dose activity change, positive = activation, actives largely listed as activators; note: % of control where 0% means no effect; nearly all actives have a fitted effect of over 60% in size
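Screening used a luciferase reporter fused to human ELG1 in HEK293T cells. Luminescence was read on a CCD plate imager after 16 hr exposure and 30 min ONE-Glo incubation.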
SMN2 splice up = qHTS Assay for Enhancers of SMN2 Splice Variant Expression; HEK293 SMN2-luciferase splicing reporter, luminescence, 30-36 h; Potency, µM (titrated, usually from 46.1 µM), for inactives: top-dose activity change, positive = activation, actives largely listed as activators; hit rate 2.8% among 210,000; AID 1458, 2008; note: % of control where 0% means no effect; nearly all actives have a fitted effect of over 55% in size
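HEK293 cells carry an SMN2 minigene-luciferase reporter in which exon 7 inclusion puts luciferase in frame. Cells were seeded at 2000 cells/well, attached for 10-12 hours, then exposed to compounds for 30-36 hours at 37C before ONE-Glo luminescence.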
Numbers without * were called inactive; u = inconclusive; x = no result given; [ ] = dose if it differs, or a comment. Calls come from the whole dose curve; as a rule, active = well fitted curve in the direction sought with a large enough effect; inconclusive = small, poorly fitted or top-dose-only effect, or another doubt; inactive = no such curve, though single readings can be large; an effect the other way counts as inactive or inconclusive. Potency is the fitted concentration of half-maximal effect.

SMILES | NPC1 prom act | ELG1 repair inh | FLuc modulator | Rab9 promoter act | ELG1 genotoxic | SMN2 splice up
CCN(C(=O)Cn1cnc2onc(-c3ccc(F)cc3)c2c1=O)c1cc(C)ccc1C | x | x | -0.8% | x | x | x
Cc1cc(C)n(CCC(=O)N2CCN(S(=O)(=O)c3ccccc3)CC2)n1 | -3.3% | -8.7% | 1.6% | -3.8% | -3.3% | x
CN=c1scc(-c2cccs2)n1/N=C/c1ccc(O)c(O)c1O | u | u | 1.69µM* | 0.794µM* | u | 12.6µM*
CCOC(=O)N1CCC(NC(=O)CSCc2nc(-c3cccc(OC)c3)oc2C)CC1 | -9.8% | 11.6µM* | 6.4% | -19.6% | -8.8% | -70.0%
Cc1nc(NC(=O)c2ccc(Br)s2)sc1C(=O)N(C)C | 3.16µM* | u | 7.57µM* | 3.55µM* | 9.2µM* | 11.2µM*
Cc1coc2cc3oc(=O)c(CC(=O)N[C@@H](CC(C)C)C(=O)O)c(C)c3cc12 | 0.8% | 2.3% | 1.5% | -3.6%[1.84 µM] | -0.2% | x
O=C(NCCNC(=O)c1ccccc1Br)c1ccccc1Br | -7.0% | -3.3% | 0.9% | 0.6% | -4.3% | x
Cc1ccc(-n2ncc3c(NC4CCCC4)ncnc32)cc1 | x | x | 0.379µM* | x | x | x
CCn1c(SCC(=O)Nc2ccc(N3CCOCC3)cc2)nnc1-c1ccncc1 | -6.4% | 5.4% | u | 3.3% | 2.8% | x
O=C(N/N=C/C(Br)=C/c1ccccc1)c1ccncc1 | -2.3% | u | 23.9µM* | 2.3% | 11.7% | x
CCN(CC)CCNC(=O)c1ccc2c(c1)NC(=O)C(CS(=O)(=O)Cc1ccc(F)cc1Cl)N2 (stereo not given) | x | x | -6.1% | x | x | x
COc1ccc(NC(=O)c2cc(-c3ccccc3)on2)cc1 | 1.4% | u | u | 1.9% | 11.5% | x
CC1CCN(C(=O)c2cc(-c3ccccc3O)on2)CC1 | 2.51µM* | u | 2.69µM* | 3.16µM* | 2.59µM* | u
O=C1c2ccccc2C(=O)C1c1nccc2ccccc12 | 3.16µM* | u | 0.151µM* | 1.26µM* | 0.082µM* | 0.631µM*
O=C(CSc1nc2ccccc2s1)Nc1cc(S(=O)(=O)N2CCOCC2)ccc1Cl | 0.0% | 23.1µM* | u | -0.5% | 0.2% | -17.3%
O=c1c2c3c(sc2nc2n1CCCCC2)CCCC3 | u | u | 19µM* | u | 23.1µM* | u
CC(C)c1ccccc1-n1c(SCC(=O)c2ccc3c(c2)NC(=O)CO3)nc2ccccc2c1=O | -11.6% | 5.17µM* | 2.7% | -6.2% | -8.9% | -13.2%
CCOC(=O)c1c(C)[nH]c(C(=O)COC(=O)c2ccccn2)c1C | 0.3% | 3.6% | 6.01µM* | 5.3% | 5.0% | -9.9%
CCC(=O)Nc1cccc(NC(=S)NC(=O)c2ccccc2)c1 | 2.82µM* | u | 15.1µM* | u | 16.1% | 11.2µM*
CN(C)CCNc1oc(-c2cccc(Cl)c2)nc1C#N | 1.4% | 1.4% | -0.8% | 5.9% | u | 22.4%
O=c1c2ccccc2nc(/C=C/c2cccc(Br)c2)n1CCCO | -8.0% | 14.6µM* | -15.6% | -4.2% | -8.4% | x
COc1ccccc1C1C(C(C)=O)=C(C)N=c2s/c(=C\c3cc(OC)c(OC)c(OC)c3)c(=O)n21 (stereo not given) | -8.5% | 23.1µM* | -2.2% | -2.3% | 0.5% | 18.6%
C=C(C)[C@H]1CC=C(C)C(=O)C1 | -2.1% | 14.5% | 3.6% | 2.0% | 2.1% | -5.5%
Cc1ccc(NC(=O)c2oc3ccc(S(=O)(=O)N4CCCCC4)cc3c2C)c(C)c1 | x | x | 0.9% | x | x | x

Compound activity: PubChem, National Center for Advancing Translational Sciences (NCATS)
